Assay outcomes deposited in PubChem BioAssay by several laboratories.
DNA FID counter: counter-screen for HCV NS3 helicase inhibitors: DNA intercalator displacement; DNA fluorescent intercalator displacement, fluorescence; inhibition, % at 7.9 µM; 290,000 compounds, 0.17% hits; in the data active = inhibition above about 37%;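 note: 0% = vehicle and 100% = reference compound; higher means more ethidium bromide displaced from hairpin DNA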
PP5 inh: inhibitors of human protein phosphatase 5 (PP5); P53041; purified PP5c, OMFP substrate fluorescence; inhibition, % at 6.7 µM; 320,000 compounds, 0.18% hits; AID 1987;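 active = inhibition above the campaign's mean inhibition across all tested compounds plus 3 SD, cut at about 9.5% in these data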;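 note: 0% = DMSO only and 100% = 100 µM cantharidin control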
PREPL inhibitor: human PREPL enzyme inhibition. recombinant PREPL, fluorescence polarization activity-based probe. Q4J6C6. 320,000 compounds, 0.68% hits. inhibition, % at 5.96 µM; in the data active = inhibition above about 43%;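 note: 0% = enzyme with DMSO and 100% = wells lacking enzyme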
Target sequence (Q4J6C6 whole entry, looked up): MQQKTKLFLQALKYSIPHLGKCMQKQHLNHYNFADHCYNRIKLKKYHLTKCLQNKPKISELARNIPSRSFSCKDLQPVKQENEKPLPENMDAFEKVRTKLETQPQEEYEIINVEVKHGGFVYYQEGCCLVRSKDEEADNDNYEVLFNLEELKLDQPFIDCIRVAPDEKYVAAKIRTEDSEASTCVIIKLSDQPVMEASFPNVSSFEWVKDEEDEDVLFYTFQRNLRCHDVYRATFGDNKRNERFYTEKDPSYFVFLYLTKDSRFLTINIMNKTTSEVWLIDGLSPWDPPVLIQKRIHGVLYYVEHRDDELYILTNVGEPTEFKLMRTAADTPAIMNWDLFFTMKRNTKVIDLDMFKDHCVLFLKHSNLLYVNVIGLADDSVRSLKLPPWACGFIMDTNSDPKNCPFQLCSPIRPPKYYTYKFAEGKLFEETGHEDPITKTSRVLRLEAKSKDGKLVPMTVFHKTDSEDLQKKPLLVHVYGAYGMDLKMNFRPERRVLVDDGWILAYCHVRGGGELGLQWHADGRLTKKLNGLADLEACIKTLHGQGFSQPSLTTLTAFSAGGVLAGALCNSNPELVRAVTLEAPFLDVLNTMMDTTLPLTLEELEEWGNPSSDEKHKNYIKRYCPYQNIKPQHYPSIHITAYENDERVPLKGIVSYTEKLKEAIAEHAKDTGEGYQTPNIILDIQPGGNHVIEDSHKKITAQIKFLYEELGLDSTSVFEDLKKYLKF
ANO1 block: inhibitors of mouse TMEM16A calcium-activated chloride channel; HEK293 TMEM16A/YFP iodide influx fluorescence, ionomycin; normalized B-score (activity score, 25-100; higher = stronger inhibition) at 10 µM; 310,000 compounds, 1.2% hits; AID 588511;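 active = ratio plate-corrected score three or more library SD toward inhibition, starting fluorescence score within five deviations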;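 note: score derived from kinetic fluorescence span divided by baseline fluorescence per well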
ANO1 activ: activators or potentiators of mouse TMEM16A chloride channel; Q8BHY3; HEK293 TMEM16A/YFP-H148Q/I152L, iodide quench fluorescence; hits give low values; B-score at 10 µM; 340,000 compounds, 0.3% hits;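 active = fluorescence-ratio B-score plate-corrected deviation score at least 3 library SD below zero, with starting fluorescence score within 5 deviations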;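 note: channel opened by trigger with iodide after compound preincubation; score built on the fluorescence ratio of max minus min over baseline; more negative score means more quench and so TMEM16A activation or potentiation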
PP1 inh: PP1-alpha (human) inhibition in PP5 counter-screen; purified PP1alpha, OMFP fluorescence; 320,000 compounds, 0.9% hits; inhibition, % at 6.7 µM;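 active = inhibition above the mean inhibition of all tested compounds plus 3 SD, computed separately for each screening campaign, cut at about 15% in these data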
PP1 inh confirm: human PP1 phosphatase inhibition, confirmation; purified PP1alpha, OMFP substrate fluorescence; 1,900 compounds, 52% hits; inhibition, % at 6.7 µM; shares compounds with PP1 inh;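 active = mean PP1 inhibition above a set limit taken from the earlier primary screen, cut at about 15% in these data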
PP5 inh counter: PP5 phosphatase inhibition, counter-screen for PP1 inhibitors. shares compounds with PP1 inh. purified PP5c, OMFP fluorescence. inhibition, % at 6.7 µM. 1,900 compounds, 4% hits;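 active = mean PP5 inhibition over triplicate wells above about 9.5% taken from the earlier PP1 screen, limit read from the data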
* marks the source's active call; other numbers are inactive results; i = inactive; · = no result shown. Sampled rows, rich in hits. Any-hit rate of the full collection: about 2.7%.

SMILES	DNA FID counter	PP5 inh	PREPL inhibitor	ANO1 block	ANO1 activ	PP1 inh	PP1 inh confirm	PP5 inh counter
O=C(CS(=O)(=O)c1ccccc1)Nc1ncc([N+](=O)[O-])s1	1	-1	-5	i	i	-1	·	·
O=C(Cn1ncc2c([nH]c3ccccc32)c1=O)NCCc1ccc(Cl)cc1	-15	3	-8	i	i	18*	21*	1
C#CCOCCOCCOCCNc1nc(N2CCN(C(=O)C([C@@H](C)CC)n3cc(C(N)Cc4ccc(O)cc4)nn3)CC2)nc(N2CCN(C(=O)[C@H](CCC(=O)O)n3cc(C(N)CC(C)C)nn3)CC2)n1 (stereo partly drawn)	16	2	16	i	i	1	·	·
N#Cc1ccc(-c2ccc3c(c2)OCO3)nc1SCC(=O)OCc1ccccc1	-9	3	31	i	i	18*	10	1
Cc1ccc(-c2cc(C(=O)N(C)CC(=O)Nc3ccccc3Br)c3ccccc3n2)o1	·	0	4	i	i	-2	·	·
Cc1ccc(NC(=O)C2C3C=CC4(O3)C2C(=O)N(CCCN2CCOCC2)C4C(=O)NC2CCCCC2)cc1Cl (stereo not drawn)	1	0	25	i	i	-3	·	·
CC1CCN(c2nc3c(c(=O)[nH]c(=O)n3C)n2Cc2ccccc2)CC1	-9	-1	15	i	i	-5	·	·
O=C(Nc1ccc(Oc2ccc3c(c2)C(=O)N(c2ccc(O)cc2)C3=O)cc1)c1cccs1	4	-2	-19	i	i	22*	10	-5
CC1=C(C(=O)OCC(C)C)C(c2cccs2)NC(=S)N1 (stereo not drawn)	-7	4	20	i	i	2	·	·
O=Cc1cn(-c2ccccc2)nc1-c1cc2cc(O)ccc2oc1=O	3	2	15	i	i	28*	18*	-2
Cc1cc(SCC(=O)N/N=C/c2ccc(O)c(O)c2O)c(C)cc1Br	-9	3	1	i	i	35*	33*	-1
C#CCOCCOCCOCCNc1nc(N2CCN(C(=O)CCCCCCCCCCNC(=O)[C@H]([C@@H](C)CC)n3cc(CCCCN=C(N)N)nn3)CC2)nc(N2CCN(C(=O)CCCCCCCCCCNC(=O)[C@@H]([C@H](C)O)n3cc(C)nn3)CC2)n1	·	2	38	25*	-25*	56*	47*	1
CCOc1cccc(C2C(C(=O)c3ccc(C)o3)=C(O)C(=O)N2c2nccs2)c1 (stereo not drawn)	-17	-1	-4	i	i	22*	11	0
COc1cccc(/C=N/Nc2ncnc3c2ncn3Cc2ccccc2)c1O	-15	3	21	i	i	20*	27*	-1
CCCCn1c(/C=N/Nc2nc3ccccc3[nH]2)nc2ccccc21	-2	5	18	i	i	21*	12	-1
O=C(Cn1cnc2sc(-c3ccccc3)cc2c1=O)NCc1ccco1	-5	0	-27	i	i	22*	19*	2
CCN(CC)CCNC(=O)c1ccc(NC(=O)c2ccc(C(=O)c3ccccc3)cc2)cc1	·	1	3	i	i	-8	·	·
CCOC(=O)C1(CCOc2ccccc2)CCN(Cc2ccncc2)CC1	-16	0	-30	i	i	-1	·	·
Cc1cccc(Oc2nc(-c3ccccn3)nc3ccccc23)c1	-3	3	5	i	i	15	·	·
CCN(CC)CCOC(=O)c1ccc(NC(=S)NC(=O)/C=C/c2ccco2)cc1	·	1	6	i	·	-3	·	·
CC1=NN(c2ccccc2)C(=O)/C1=C/c1c(O)n(-c2ccc(F)c(Cl)c2)[nH]c1=O	41*	10*	31	i	·	18*	9	0
CC1CCCC(NC(=O)c2nn(C)c3c2CS(=O)(=O)c2ccccc2-3)C1C (stereo not drawn)	-23	2	13	i	i	3	·	·
Cc1cccc(C)c1Nc1c(-c2ccccn2)nc2ccccn12	4	2	30	i	i	28*	5	0
CCc1cccc(C)c1NC(=O)CSc1nc(-c2ccccc2F)nc2nc[nH]c12	1	-1	-5	i	i	24*	16*	-4
COc1ccccc1OCCNC(=O)CN1C(=O)NC2(CCCCC2)C1=O	·	2	10	·	i	-3	·	·
SMILES	DNA FID counter	PP5 inh	PREPL inhibitor	ANO1 block	ANO1 activ	PP1 inh	PP1 inh confirm	PP5 inh counter
O=C(CSc1nc2ccc(Nc3nc(N4CCCC4)nc(N4CCCC4)n3)cc2s1)NCc1ccco1	-10	0	30	i	i	19*	5	2
O=C(Nc1ccncc1)C1CC(=O)N(Cc2ccccc2)C1 (stereo not drawn)	·	·	·	·	i	·	·	·
CN1/C(=C\C(=O)COC(=O)c2ccc(O)cc2)C(C)(C)c2ccccc21	-22	0	-5	i	i	-1	·	·
Cc1ccc(C(=O)Nc2nnc(NC(=S)Nc3ccccc3)s2)cc1	5	3	3	i	i	21*	24*	0
COc1ccc(O)c(C(=O)c2cc(SCC(=O)O)c3nc4sc5c(c4c(=O)n3c2)CCCC5)c1	-9	2	21	i	i	29*	19*	-3
CCCCCCSc1cccc(-c2nc3cc(C)ccn3c2NCc2ccccc2)c1	·	3	27	i	i	19*	4	0
O=C(Nc1ccccc1Cl)c1c(F)c(F)c(F)c(F)c1F	2	1	5	i	i	0	·	·
O=C(CCS(=O)(=O)c1ccccc1)N(CCCN1CCOCC1)c1nc2ccc(F)cc2s1	·	1	-30	i	i	-7	·	·
O=S(=O)(c1ccc(Cl)cc1)N1CCN(Cc2ccc(O)c3ncccc23)CC1	-20	3	-7	i	i	18*	24*	-2
COc1ccccc1CNC(=O)c1ccc2nc3[nH]c4ccccc4c3nc2c1	-3	3	-12	i	i	21*	23*	-2
O=C(Nc1nc(-c2ccccn2)cs1)C1COc2ccccc2O1 (stereo not drawn)	-9	6	-11	i	i	29*	41*	-1
Cc1cc(C)c(C#N)c(SCC(=O)C2CC2)n1	-1	-1	9	i	i	-4	·	·
COc1ccc(N2CCN(S(=O)(=O)CCNC(=O)C3CC(=O)N(c4ccccc4)C3)CC2)cc1 (stereo not drawn)	-6	2	-1	i	i	1	·	·
CSc1nc(N(C)CCO)c2sc3nc(-c4ccco4)c4c(c3c2n1)CCC4	-22	-1	22	i	i	30*	31*	-1
COc1cc(NC(=O)CN2C(=O)NC(CC(C)C)C2=O)cc(OC)c1OC (stereo not drawn)	·	-1	-2	·	i	-4	·	·
CCOC(=O)N1CCN(c2ccc(C(C)=O)cc2F)CC1	-9	3	5	i	i	-9	·	·
O=C(Nc1nnc(-c2ccccc2)s1)c1ccc(Cl)c(S(=O)(=O)N2CCOCC2)c1	1	·	·	·	·	·	·	·
CCCCCCSc1cc(-c2nc3ccc(C)cn3c2NCc2ccccc2)ccc1OC	·	3	-1	i	i	21*	9	4
Cc1ccc(Nc2cc(C)nc(NCc3ccccc3)n2)cc1	22	5	9	i	i	18*	4	4
O=C(NC(c1ccc(Cl)cc1)c1cc(Cl)c2cccnc2c1O)c1cccnc1 (stereo not drawn)	-6	-2	2	i	i	0	·	·
